Measured values published in the supplement of paper PMC10849652.
The full data set covers some 7,900 targets. This sample favours those with a hit. About 0.6% of all pairs of compound and target were hits.

Tests used:
Assay in all cases: log2 fold change, soluble protein after heating vs DMSO (PISA); higher = thermal stabilisation; K562 cells, 10 uM, 30 min; active = over 0.2 and 3.5 SD of the protein, either way, in both replicates (recomputed)
[1] = compound: CN1CCN(CCOc2cc(OC3CCOCC3)c3c(Nc4c(Cl)ccc5c4OCO5)ncnc3c2)CC1 [saracatinib]
Outline: (§1)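 Thermal stability values are relative to control samples and come from duplicates. They are expressed as log2 fold changes. For measurement, K562 cells (2×10^6 cells/mL) received 10 μM compound for 30 min, and aliquots were heated for 3 min over 48°C-58°C, pooled, and extracted at 4°C in PBS with 0.5% NP-40. Soluble protein, the supernatant after 21,000xg for 90 min, was quantified by TMTpro 16plex LC-MS/MS with equalised channel sums.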

[2] = compound: CN1CCN(c2nc(C3=C(c4c[nH]c5ccccc45)C(=O)NC3=O)c3ccccc3n2)CC1 [sotrastaurin]
Outline: as §1

[3] = compound: CN1CC[C@H](c2c(O)cc(O)c3c(=O)cc(-c4ccccc4Cl)oc23)[C@H](O)C1 [alvocidib]
Outline: as §1

[4] = compound: CN1CCc2c(c3ccccc3n2Cc2ccc(C(=O)NO)cc2)C1 [Tubastatin A]
Outline: as §1

[5] = compound: CNC(=O)C1=CC=CC=C1NC2=NC(=NC=C2Cl)NC3=C(C=C(C=C3)N4CCOCC4)OC
Outline: as §1

[6] = compound: CNC(=O)c1ccc(Nc2ncc(C(F)(F)F)c(NCc3nccnc3N(C)S(C)(=O)=O)n2)cc1 [defactinib]
Outline: as §1

[7] = compound: CNCc1ccc(-c2[nH]c3cc(F)cc4c3c2CCNC4=O)cc1 [rucaparib]
Outline: as §1

[8] = compound: CNc1nc(-c2ccc3c(N)n[nH]c3c2)cc(N2C[C@@H](C(=O)NC3CCCCC3)CC[C@H]2C)n1
Outline: as §1

[9] = compound: COC(=O)N[C@@H](C)CNc1nccc(-c2cn(C(C)C)nc2-c2cc(Cl)cc(NS(C)(=O)=O)c2F)n1 [encorafenib]
Outline: as §1

[10] = compound: COC(=O)[C@H](CCSC)NC(=O)C1=C(C=C(C=C1)NC[C@H](CS)N)C2=CC=CC=C2
Outline: as §1

Measured: log2 fold change

WDR41 (UniProt Q9HAD4)
inactive: [1] 0.071 | [2] -0.037 | [3] -0.014 | [4] -0.054 | [5] -0.046 | [6] -0.007 | [7] 0.015 | [8] -0.031 | [9] 0.008 | [10] 0.036

XPO1 (UniProt O14980)
inactive: [1] 0.003 | [2] -0.088 | [3] -0.096 | [4] 0.001 | [5] -0.028 | [6] -0.093 | [7] -0.012 | [8] 0.02 | [9] 0.094 | [10] -0.041

WDCP (UniProt Q9H6R7)
Sequence of UniProt Q9H6R7 (Q9H6R7 whole entry, looked up): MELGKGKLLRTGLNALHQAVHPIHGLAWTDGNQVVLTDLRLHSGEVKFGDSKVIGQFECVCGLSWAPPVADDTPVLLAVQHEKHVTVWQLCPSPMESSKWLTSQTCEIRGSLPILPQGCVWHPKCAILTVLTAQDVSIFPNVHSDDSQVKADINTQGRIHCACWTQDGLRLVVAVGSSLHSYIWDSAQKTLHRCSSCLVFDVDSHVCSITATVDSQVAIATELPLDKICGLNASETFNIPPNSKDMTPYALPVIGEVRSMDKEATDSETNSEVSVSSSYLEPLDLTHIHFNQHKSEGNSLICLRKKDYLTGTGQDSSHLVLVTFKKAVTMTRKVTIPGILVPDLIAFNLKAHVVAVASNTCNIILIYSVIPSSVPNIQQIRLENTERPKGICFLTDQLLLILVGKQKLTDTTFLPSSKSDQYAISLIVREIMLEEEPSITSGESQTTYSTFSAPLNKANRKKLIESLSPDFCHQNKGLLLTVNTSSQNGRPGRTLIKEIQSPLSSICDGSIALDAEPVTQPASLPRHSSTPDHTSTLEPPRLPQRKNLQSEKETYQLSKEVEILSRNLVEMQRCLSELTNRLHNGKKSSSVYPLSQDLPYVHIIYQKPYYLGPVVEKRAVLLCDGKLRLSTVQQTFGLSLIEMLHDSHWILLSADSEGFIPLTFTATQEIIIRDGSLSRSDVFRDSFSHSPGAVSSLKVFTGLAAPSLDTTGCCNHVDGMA
inactive: [1] -0.039 | [2] -0.034 | [3] 0.054 | [4] -0.032 | [5] 0 | [6] -0.016 | [7] 0.14 | [8] -0.02 | [9] 0.043 | [10] -0.006

UFM1 isoform 2 (UniProt P61960)
Sequence of UniProt P61960 (P61960 whole entry, looked up): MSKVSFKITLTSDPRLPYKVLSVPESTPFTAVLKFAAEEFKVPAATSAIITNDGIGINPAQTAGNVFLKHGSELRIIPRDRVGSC
inactive: [1] 0 | [2] 0.044 | [3] -0.037 | [4] -0.158 | [5] 0.022 | [6] -0.065 | [7] -0.114 | [8] -0.024 | [9] 0.01 | [10] -0.082

TMEM120A (UniProt Q9BXJ8)
Sequence of UniProt Q9BXJ8 (Q9BXJ8 whole entry, looked up): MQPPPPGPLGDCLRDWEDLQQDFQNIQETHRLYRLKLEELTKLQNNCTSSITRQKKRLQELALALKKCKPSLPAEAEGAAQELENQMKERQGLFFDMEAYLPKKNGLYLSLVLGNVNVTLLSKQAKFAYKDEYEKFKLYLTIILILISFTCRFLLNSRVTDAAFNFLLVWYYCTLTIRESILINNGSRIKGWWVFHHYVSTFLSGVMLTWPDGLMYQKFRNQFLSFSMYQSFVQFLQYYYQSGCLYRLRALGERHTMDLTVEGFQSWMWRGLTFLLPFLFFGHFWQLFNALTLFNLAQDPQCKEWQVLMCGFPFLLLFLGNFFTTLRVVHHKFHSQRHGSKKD
inactive: [1] 0.036 | [2] -0.098 | [3] -0.084 | [4] 0.069 | [5] -0.013 | [6] -0.104 | [8] -0.036 | [9] 0.184 | [10] -0.047
active: [7] -0.559

VPS8 (UniProt Q8N3P4)
inactive: [1] -0.009 | [2] -0.096 | [3] -0.038 | [4] 0.09 | [5] 0.002 | [6] -0.171 | [7] 0.023 | [8] -0.015 | [9] 0.093 | [10] -0.078

TMEM173 (UniProt Q86WV6)
Sequence of UniProt Q86WV6 (Q86WV6 whole entry, looked up): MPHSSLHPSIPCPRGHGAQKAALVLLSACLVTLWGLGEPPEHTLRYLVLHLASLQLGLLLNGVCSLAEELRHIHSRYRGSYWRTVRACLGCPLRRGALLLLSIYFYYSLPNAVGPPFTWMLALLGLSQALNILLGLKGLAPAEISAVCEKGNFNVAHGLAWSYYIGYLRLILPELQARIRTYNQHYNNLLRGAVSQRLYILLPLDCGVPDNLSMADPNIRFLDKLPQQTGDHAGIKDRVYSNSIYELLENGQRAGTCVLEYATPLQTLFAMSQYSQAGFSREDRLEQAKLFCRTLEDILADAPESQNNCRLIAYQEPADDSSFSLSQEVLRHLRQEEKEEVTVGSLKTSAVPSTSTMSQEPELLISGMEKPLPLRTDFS
inactive: [1] -0.002 | [2] -0.023 | [3] -0.07 | [4] 0.03 | [5] 0.014 | [6] -0.055 | [7] -0.078 | [8] 0.034 | [9] 0.062 | [10] -0.005

WDR62 isoform 4 (UniProt O43379)
inactive: [1] -0.025 | [2] 0.037 | [3] -0.074 | [4] 0.027 | [5] -0.165 | [6] -0.06 | [7] -0.035 | [8] 0.017 | [9] 0.015 | [10] 0.014

TTI1 (UniProt O43156)
inactive: [1] -0.065 | [2] -0.128 | [3] 0.017 | [4] -0.007 | [5] -0.058 | [6] -0.046 | [7] 0.237 | [8] 0.053 | [9] 0.068 | [10] 0.004

TXNIP (UniProt Q9H3M7)
Sequence of UniProt Q9H3M7 (Q9H3M7 whole entry, looked up): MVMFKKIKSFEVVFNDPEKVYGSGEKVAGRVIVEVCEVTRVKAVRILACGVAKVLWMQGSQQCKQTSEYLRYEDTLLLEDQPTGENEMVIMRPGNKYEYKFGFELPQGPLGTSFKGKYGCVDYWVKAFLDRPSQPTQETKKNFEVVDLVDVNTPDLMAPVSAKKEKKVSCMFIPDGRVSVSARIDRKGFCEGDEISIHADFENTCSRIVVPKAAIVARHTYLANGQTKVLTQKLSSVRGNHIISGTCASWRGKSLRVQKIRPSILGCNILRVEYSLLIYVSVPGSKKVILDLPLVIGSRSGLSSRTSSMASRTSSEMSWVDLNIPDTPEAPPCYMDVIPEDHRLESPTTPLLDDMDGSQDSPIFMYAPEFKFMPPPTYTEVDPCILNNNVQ
inactive: [1] -0.074 | [2] 0 | [3] -0.307 | [4] 0.06 | [5] 0.179 | [6] -0.085 | [7] -0.026 | [8] 0.243 | [9] 0.01 | [10] 0.07

U2AF2 (UniProt P26368)
inactive: [1] 0.022 | [2] 0.056 | [3] -0.038 | [4] -0.007 | [5] -0.181 | [6] -0.035 | [7] 0.163 | [8] -0.037 | [9] -0.037 | [10] 0.001

TSEN2 (UniProt Q8NCE0)
inactive: [1] -0.014 | [2] -0.186 | [3] -0.044 | [4] -0.024 | [5] -0.042 | [6] -0.009 | [7] 0.007 | [8] -0.005 | [9] -0.068 | [10] -0.049

UTP14A (UniProt Q9BVJ6)
Sequence of UniProt Q9BVJ6 (Q9BVJ6 whole entry, looked up): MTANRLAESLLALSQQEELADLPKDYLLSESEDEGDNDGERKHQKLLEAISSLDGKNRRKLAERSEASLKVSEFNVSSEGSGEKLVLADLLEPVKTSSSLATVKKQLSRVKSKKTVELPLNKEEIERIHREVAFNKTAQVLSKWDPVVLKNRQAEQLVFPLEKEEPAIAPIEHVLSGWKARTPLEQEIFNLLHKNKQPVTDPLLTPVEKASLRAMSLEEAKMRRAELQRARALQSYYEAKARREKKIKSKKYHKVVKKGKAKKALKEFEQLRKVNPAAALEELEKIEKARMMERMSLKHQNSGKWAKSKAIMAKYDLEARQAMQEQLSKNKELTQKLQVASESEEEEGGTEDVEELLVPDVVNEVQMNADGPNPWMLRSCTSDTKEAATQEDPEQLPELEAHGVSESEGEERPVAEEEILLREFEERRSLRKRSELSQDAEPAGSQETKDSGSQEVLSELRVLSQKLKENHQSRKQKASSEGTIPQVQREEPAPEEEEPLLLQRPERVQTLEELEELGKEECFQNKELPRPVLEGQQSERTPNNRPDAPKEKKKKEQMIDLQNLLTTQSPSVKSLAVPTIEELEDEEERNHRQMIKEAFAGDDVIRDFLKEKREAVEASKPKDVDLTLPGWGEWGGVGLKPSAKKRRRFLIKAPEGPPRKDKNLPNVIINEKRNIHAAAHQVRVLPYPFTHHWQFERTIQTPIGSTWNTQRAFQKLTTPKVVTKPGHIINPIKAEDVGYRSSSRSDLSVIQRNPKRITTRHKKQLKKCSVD
inactive: [1] -0.023 | [2] -0.017 | [3] 0.077 | [4] 0.163 | [5] 0.024 | [6] 0.055 | [7] 0.15 | [8] 0.066 | [9] 0.124 | [10] 0.021

TNFRSF8 (UniProt P28908)
Sequence of UniProt P28908 (P28908 whole entry, looked up): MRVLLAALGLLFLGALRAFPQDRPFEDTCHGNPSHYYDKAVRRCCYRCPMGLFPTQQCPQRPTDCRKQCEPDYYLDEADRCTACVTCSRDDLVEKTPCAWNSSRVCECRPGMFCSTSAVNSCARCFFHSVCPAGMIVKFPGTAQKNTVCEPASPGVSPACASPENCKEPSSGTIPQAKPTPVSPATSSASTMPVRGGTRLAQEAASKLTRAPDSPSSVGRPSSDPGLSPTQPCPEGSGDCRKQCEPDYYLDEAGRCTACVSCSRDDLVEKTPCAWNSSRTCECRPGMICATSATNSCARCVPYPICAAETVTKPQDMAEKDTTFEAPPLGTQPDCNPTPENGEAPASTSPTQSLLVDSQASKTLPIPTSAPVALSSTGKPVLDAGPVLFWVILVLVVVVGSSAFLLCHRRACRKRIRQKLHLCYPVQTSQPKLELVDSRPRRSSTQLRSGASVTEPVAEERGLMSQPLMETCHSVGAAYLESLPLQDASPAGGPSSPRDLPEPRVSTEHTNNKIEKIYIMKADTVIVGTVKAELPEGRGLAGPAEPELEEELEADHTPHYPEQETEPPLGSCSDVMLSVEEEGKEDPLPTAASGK
inactive: [1] 0.037 | [2] 0.092 | [3] -0.013 | [4] 0.031 | [5] -0.013 | [6] -0.034 | [7] 0.012 | [8] 0.04 | [9] -0.046 | [10] -0.02

XPO6 (UniProt Q96QU8)
inactive: [1] -0.012 | [2] -0.119 | [3] -0.115 | [4] -0.009 | [5] 0.036 | [6] -0.104 | [7] 0.076 | [8] 0.037 | [9] 0.015 | [10] -0.03

UBE2S (UniProt Q16763)
Sequence of UniProt Q16763 (Q16763 whole entry, looked up): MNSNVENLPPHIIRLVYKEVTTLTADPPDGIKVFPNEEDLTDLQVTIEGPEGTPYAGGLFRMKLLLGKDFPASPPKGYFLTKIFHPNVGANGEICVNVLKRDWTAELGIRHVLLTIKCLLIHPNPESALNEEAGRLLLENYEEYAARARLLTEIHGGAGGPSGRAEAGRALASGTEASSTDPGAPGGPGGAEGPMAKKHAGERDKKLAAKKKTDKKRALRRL
inactive: [1] -0.001 | [2] -0.023 | [3] -0.078 | [4] 0.2 | [5] -0.016 | [6] -0.082 | [7] -0.051 | [8] -0.041 | [9] 0.022 | [10] -0.007

UBAP1 isoform 4 (UniProt Q9NZ09)
Sequence of UniProt Q9NZ09 (Q9NZ09 whole entry, looked up): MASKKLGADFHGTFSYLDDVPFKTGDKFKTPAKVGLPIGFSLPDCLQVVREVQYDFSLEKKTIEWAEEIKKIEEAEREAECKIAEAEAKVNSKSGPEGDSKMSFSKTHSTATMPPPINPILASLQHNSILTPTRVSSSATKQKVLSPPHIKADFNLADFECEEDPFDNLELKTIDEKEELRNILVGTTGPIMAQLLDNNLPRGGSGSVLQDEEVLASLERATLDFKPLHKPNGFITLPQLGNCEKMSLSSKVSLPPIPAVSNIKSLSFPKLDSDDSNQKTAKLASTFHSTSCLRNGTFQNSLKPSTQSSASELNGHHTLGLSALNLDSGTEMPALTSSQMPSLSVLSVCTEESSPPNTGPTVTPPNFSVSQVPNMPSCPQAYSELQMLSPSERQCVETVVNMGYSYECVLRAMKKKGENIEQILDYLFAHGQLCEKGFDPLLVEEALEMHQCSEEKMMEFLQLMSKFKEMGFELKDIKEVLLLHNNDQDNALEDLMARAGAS
inactive: [1] -0.023 | [2] -0.032 | [3] -0.038 | [4] 0.007 | [5] -0.028 | [6] -0.08 | [7] 0.089 | [8] -0.053 | [9] -0.05 | [10] 0.006

TXN2 (UniProt Q99757)
Sequence of UniProt Q99757 (Q99757 whole entry, looked up): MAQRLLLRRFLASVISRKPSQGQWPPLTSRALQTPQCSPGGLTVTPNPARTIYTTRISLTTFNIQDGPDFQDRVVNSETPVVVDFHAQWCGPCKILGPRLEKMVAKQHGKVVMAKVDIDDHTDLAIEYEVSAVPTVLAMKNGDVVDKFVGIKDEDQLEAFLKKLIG
inactive: [1] 0.004 | [2] 0.04 | [3] -0.058 | [4] 0.004 | [5] 0.17 | [6] 0.031 | [7] -0.003 | [8] -0.034 | [9] 0.001 | [10] 0.068

USP9X (UniProt Q93008)
inactive: [1] -0.006 | [2] -0.073 | [3] -0.056 | [4] -0.014 | [5] -0.022 | [6] -0.03 | [7] 0.032 | [8] -0.003 | [9] 0.082 | [10] -0.009

TTI2 (UniProt Q6NXR4)
Sequence of UniProt Q6NXR4 (Q6NXR4 whole entry, looked up): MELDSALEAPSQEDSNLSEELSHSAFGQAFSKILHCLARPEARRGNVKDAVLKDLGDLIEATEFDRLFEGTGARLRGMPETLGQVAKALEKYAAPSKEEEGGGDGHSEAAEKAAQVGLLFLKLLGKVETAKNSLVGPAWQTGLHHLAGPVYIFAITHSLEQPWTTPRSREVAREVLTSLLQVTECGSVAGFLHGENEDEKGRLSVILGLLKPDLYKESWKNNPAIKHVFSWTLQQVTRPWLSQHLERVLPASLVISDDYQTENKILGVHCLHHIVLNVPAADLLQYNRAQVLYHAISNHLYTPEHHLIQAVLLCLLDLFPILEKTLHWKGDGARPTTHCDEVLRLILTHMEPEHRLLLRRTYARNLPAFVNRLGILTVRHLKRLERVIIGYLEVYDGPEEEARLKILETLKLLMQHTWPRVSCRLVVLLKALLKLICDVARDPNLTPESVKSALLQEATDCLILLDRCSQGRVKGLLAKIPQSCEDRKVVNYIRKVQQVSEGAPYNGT
inactive: [1] -0.028 | [2] -0.187 | [3] 0.027 | [4] -0.02 | [5] 0.051 | [6] -0.073 | [7] 0.119 | [8] -0.036 | [9] 0.037 | [10] -0.038

TMEM87B (UniProt Q96K49)
inactive: [1] -0.072 | [2] 0.013 | [3] -0.046 | [4] -0.099 | [5] -0.019 | [6] 0.044 | [7] -0.016 | [8] -0.123 | [9] 0.03 | [10] 0.149

TRMT10A (UniProt Q8TBZ6)
inactive: [1] -0.028 | [2] -0.024 | [3] -0.12 | [4] -0.038 | [5] 0.054 | [6] -0.06 | [7] 0.016 | [8] 0.032 | [9] 0.026 | [10] 0.036

WDR61 (UniProt Q9GZS3)
inactive: [1] -0.011 | [2] 0.064 | [3] -0.051 | [4] -0.011 | [5] -0.005 | [6] -0.012 | [7] -0.012 | [8] -0.007 | [9] -0.028 | [10] 0.031

TRAPPC13 isoform 5 (UniProt A5PLN9)
inactive: [1] 0.045 | [2] -0.061 | [3] -0.029 | [4] 0.026 | [5] 0.04 | [6] -0.051 | [7] 0.072 | [8] -0.045 | [9] 0.217 | [10] -0.099

TP53BP1 isoform 2 (UniProt Q12888)
inactive: [1] 0.01 | [2] -0.112 | [3] -0.081 | [4] 0.116 | [5] 0.061 | [6] -0.073 | [7] 0.025 | [8] -0.022 | [9] 0.059 | [10] 0.036

TMEM192 (UniProt Q8IY95)
inactive: [1] 0.092 | [2] -0.028 | [3] 0.001 | [4] 0.035 | [5] 0.015 | [6] -0.016 | [7] -0.01 | [8] -0.033 | [9] -0.02 | [10] 0.036

TRAPPC3 (UniProt O43617)
Sequence of UniProt O43617 (O43617 whole entry, looked up): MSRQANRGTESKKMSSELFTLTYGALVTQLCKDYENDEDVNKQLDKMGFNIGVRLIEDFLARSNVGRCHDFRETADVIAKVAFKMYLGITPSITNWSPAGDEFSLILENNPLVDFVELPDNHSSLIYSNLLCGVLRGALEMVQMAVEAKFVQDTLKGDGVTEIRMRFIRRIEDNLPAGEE
inactive: [1] 0.063 | [2] 0.001 | [3] -0.071 | [4] -0.026 | [5] 0 | [6] -0.072 | [7] -0.056 | [8] -0.014 | [9] 0.015 | [10] 0.013

TNFAIP8 isoform 4 (UniProt O95379)
inactive: [1] 0.009 | [2] -0.125 | [3] -0.072 | [4] 0.083 | [5] -0.046 | [6] -0.033 | [7] -0.04 | [8] -0.064 | [9] -0.016 | [10] -0.015

TMEM164 (UniProt Q5U3C3)
inactive: [1] -0.13 | [2] 0.197 | [3] 0.025 | [4] 0.012 | [5] 0.033 | [6] 0.06 | [7] -0.233 | [8] 0.061 | [9] 0.211 | [10] -0.003

TMEM161A (UniProt Q9NX61)
inactive: [1] 0.011 | [2] 0.027 | [3] -0.027 | [4] 0.039 | [5] -0.108 | [6] 0.03 | [7] -0.106 | [8] -0.029 | [9] 0.106 | [10] 0.058
